An excerpt weighted towards active compounds, which were near 7% of everything screened.
AHR act – activators of human aryl hydrocarbon receptor; P35869; AHR-responsive luciferase reporter cells, luminescence; activation, % at 5 µM; hit rate 2.5% among 320,000; in the data active means activation above about 47%;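 further: 0% = vehicle wells and 100% = reference agonist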
ADAM10 inh – ADAM10 inhibition, QFRET primary screen; O14672; recombinant ADAM10, EDANS/DABCYL FRET peptide cleavage, 3 h; inhibition, % at 7 µM; hit rate 0.62% among 370,000; AID 720582;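 active means inhibition above a per-campaign cutoff equal to the mean of compounds falling between control-based bounds plus 3 SD, cut at about 20% in these data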;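 further: 0% = DMSO wells while the 100% control is not disclosed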
Target sequence (O14672 214-748 limits assumed): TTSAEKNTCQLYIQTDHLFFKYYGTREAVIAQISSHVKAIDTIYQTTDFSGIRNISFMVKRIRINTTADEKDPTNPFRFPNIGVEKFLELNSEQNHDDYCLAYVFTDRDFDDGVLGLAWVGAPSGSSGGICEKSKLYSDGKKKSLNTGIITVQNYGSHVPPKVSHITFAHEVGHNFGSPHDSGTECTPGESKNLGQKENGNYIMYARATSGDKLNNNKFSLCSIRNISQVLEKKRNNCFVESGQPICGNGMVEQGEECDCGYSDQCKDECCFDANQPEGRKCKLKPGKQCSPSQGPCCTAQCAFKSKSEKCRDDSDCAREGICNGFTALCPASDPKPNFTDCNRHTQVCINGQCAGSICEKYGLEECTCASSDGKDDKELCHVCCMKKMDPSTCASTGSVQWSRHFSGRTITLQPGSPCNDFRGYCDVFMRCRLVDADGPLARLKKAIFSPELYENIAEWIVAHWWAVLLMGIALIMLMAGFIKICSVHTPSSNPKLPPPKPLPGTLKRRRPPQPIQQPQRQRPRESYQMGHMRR
KLK7 zymogen act – proKLK7 (human) activation, primary screen. P49862. purified proKLK7, EDANS-DABCYL substrate fluorescence; 100% is mature enzyme control, 0% vehicle. activation, % at 7 µM. hit rate 0.9% among 370,000. AID 652039;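 active means activation above the mean of all tested compounds plus 3 SD, computed per campaign excluding outliers beyond control limits, cut at about 13% in these data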
ADAM17 inh – inhibits human ADAM17 | P78536 | inhibition, % at 6.95 µM | hit rate 0.83% among 370,000 | recombinant ADAM17, EDANS/DABCYL FRET peptide cleavage | AID 720648;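 active means inhibition above the mean of compounds lying between control limits plus 3 SD, set per campaign, cut at about 8.5% in these data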;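 further: 0% = DMSO-only wells as the low control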
rCAG binder – binds r(CAG) RNA repeats; inhibition, % at 3 µM; AID 651821; hit rate 1.3% among 370,000; r(CAG) RNA repeat, TO-PRO-1 dye displacement fluorescence;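 active means inhibition above the plate cutoff, the mean of all test compounds on that plate plus 3 SD, cut at about 35% in these data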;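 further: 0% = DMSO alone and 100% = 100 µM mitoxantrone as full dye displacement; higher means more dye released from RNA so lower well fluorescence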
NR3A LBD binder – modulates the human NR3A ligand-binding domain; NR3A LBD differential scanning fluorimetry, Tm shift; 0% = protein alone, 100% = glycine-bound protein; Tm shift relative to glycine control, % at 25 µM; hit rate 2.5% among 340,000;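 active means melting temperature shift of at least 10% of the positive control shift, at one fixed dose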
ADAM10 ctr – inhibits human ADAM10 in ADAM17 exosite counter-screen; shares compounds with ADAM17 inh; recombinant ADAM10, EDANS/DABCYL FRET peptide cleavage, 3 h; inhibition, % at 6.95 µM; hit rate 47% among 2,900; AID 743256;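 active means mean inhibition over the triplicate runs exceeds the activity threshold set in the earlier primary screen, cut at about 20% in these data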;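 further: 0% = DMSO wells and 100% = marimastat wells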
ADAM17 confirm – human ADAM17 inhibition, confirmation. AID 743257. hit rate 65% among 2,900. inhibition, % at 6.95 µM. shares compounds with ADAM17 inh. recombinant ADAM17, EDANS/DABCYL QFRET peptide cleavage;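 active means mean inhibition across replicates above the hit cutoff set in the primary screen, cut at about 8.5% in these data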;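 further: 0% = DMSO wells and 100% = marimastat wells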
An asterisk follows results filed as active; i = inactive; nt = no result shown.

SMILES	AHR act	ADAM10 inh	KLK7 zymogen act	ADAM17 inh	rCAG binder	NR3A LBD binder	ADAM10 ctr	ADAM17 confirm
N=C(N)SCc1ccccc1Cl	0	-4	0	9.4*	-2	-1	8	4
Cc1cccc(NC(=O)COc2coc(CN3CCc4ccccc4C3)cc2=O)c1	4	3	0	-2	-1	-1	nt	nt
COc1ccc(-c2csc(NC(CO)c3nc4ccccc4n3Cc3ccc(C)cc3)n2)cc1 (centres undefined)	22	11	0	8	14	-1	nt	nt
CC1(C)CC(=O)c2sc(NS(=O)(=O)c3ccccc3)nc2C1	0	2	1	-1	4	2	nt	nt
CCOC(=O)[C@]12CCCC=C1N(Cc1ccc(OC)cc1)C(=O)[C@@H]2CC(=O)NCc1ccc(C)o1	nt	9	0	2	0	nt	nt	nt
Cc1cc(C)n(CCc2nc(-c3ccc(F)cc3)cs2)n1	-9	-3	0	-3	-4	3	nt	nt
OC(c1cccc(Cl)c1)c1nc(/C=C/c2ccc(C(F)(F)F)cc2)cs1 (centres undefined)	nt	16	0	12*	5	nt	1	6
CCc1nnc(NC(=O)CCC(=O)NC2CCCCCCC2)s1	3	6	-1	-2	-4	1	nt	nt
CC1CC(C)CN(S(=O)(=O)c2ccc(NC(=O)CN3C(=O)NC(C)(c4ccccc4)C3=O)cc2)C1 (centres undefined)	-1	17	0	10.0*	6	-2	21*	12*
Cc1ccc(C(=O)n2nc(C#N)c(C#N)c2N)cc1	10	-10	0	-1	2	1	nt	nt
Cc1ccc(Cl)c(NC(=O)COC(=O)CNS(=O)(=O)/C=C/c2ccccc2)c1Cl	1	7	0	9.1*	8	5	-4	2
CCNC(=O)CC1SC(=Nc2ccc(C)c([N+](=O)[O-])c2)N(C)C1=O (centres undefined)	0	1	0	0	-4	-1	nt	nt
CCOC(=O)C1CCN(C(=O)COC(=O)c2cccc(NS(=O)(=O)c3ccccc3)c2)CC1	nt	-14	0	-2	-8	1	nt	nt
O=C(NC(Cc1ccccc1)C(=O)N1CCCCC1)c1ccccc1 (centres undefined)	0	2	0	9.3*	1	0	8	5
Cc1ccccc1-c1cc2nc(Oc3cccc4ccccc34)n(C)c(=O)c2s1	nt	1	-1	9.2*	5	nt	15	9.5*
CCOC(=O)/C=C1\CN(Cc2ccc(OC)cc2)S(=O)(=O)c2ccccc21	1	17	1	9.7*	-5	0	15	15*
COC(=O)c1cc2oc(C)cc2n1CC(=O)Nc1cc(C)cc(C)c1	5	8	5	9.6*	7	nt	-17	-6
Cc1ccc(S(=O)(=O)NC(C)CCc2ccccc2)cc1 (centres undefined)	0	8	0	9.5*	2	-2	2	6
CCOC(=O)CC1(NC(=O)C2CCC(=O)N(Cc3ccccc3F)C2)CCCCC1 (centres undefined)	6	-8	1	0	-5	-1	nt	nt
COc1ccc2oc(-c3ccccc3)c(C(=O)O)c2c1	1	i	6	-405	4	-2	nt	nt
COc1cccc(CN(Cc2ccco2)S(=O)(=O)c2ccc(S(=O)(=O)NCc3ccccc3)cc2)c1OC	3	39*	1	14*	7	2	43*	24*
S=C(NCCCN1CCOCC1)N(Cc1ccccc1)Cc1ccccc1	1	-2	0	-4	-9	-1	nt	nt
O=C(CC1SC(=Nc2ccccc2)N(CCc2c[nH]c3ccccc23)C1=O)Nc1ccccc1F (centres undefined)	12	14	0	9.9*	9	21*	24*	13*

Screening results (PubChem)
